# Results as given in paper PMC7862700, “An all-to-all approach to the identification of sequence-specific readers for epigenetic DNA modifications on cytosine”.
# Key:
# Experiment in all cases: DAPPL (digital affinity profiling via proximity ligation, sequencing); 10 mM Tris-HCl pH 7.5, 50 mM NaCl, 1 mM DTT, 4% glycerol, room temperature, 30 min; GST-TFs on glutathione beads, 16-mer random dsDNA library, 0.1% formaldehyde crosslink after washing; high values mean tight binding
# FLI1 = molecular target: T1, FLI1 (Homo sapiens, UniProt Q01543 1-452); conditions: protein: recombinant; tags: N-terminal GST; dsDNA, one strand shown
# T1 sequence: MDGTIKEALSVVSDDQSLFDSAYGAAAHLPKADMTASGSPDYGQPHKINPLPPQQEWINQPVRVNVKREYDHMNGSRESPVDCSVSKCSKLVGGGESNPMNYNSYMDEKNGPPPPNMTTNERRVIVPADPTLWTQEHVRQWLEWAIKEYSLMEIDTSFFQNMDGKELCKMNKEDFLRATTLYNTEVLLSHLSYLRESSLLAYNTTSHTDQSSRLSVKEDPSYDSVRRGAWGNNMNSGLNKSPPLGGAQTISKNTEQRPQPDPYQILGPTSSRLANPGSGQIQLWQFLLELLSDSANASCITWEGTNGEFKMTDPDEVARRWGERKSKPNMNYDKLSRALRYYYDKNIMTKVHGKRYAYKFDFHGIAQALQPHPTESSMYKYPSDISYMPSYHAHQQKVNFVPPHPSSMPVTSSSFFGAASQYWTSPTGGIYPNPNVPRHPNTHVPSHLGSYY
# How it was run: (§1)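 Yeast served to express human transcription factors as GST fusions, which were then captured on glutathione beads and labelled with DNA barcodes. Pooled with a tag-only sample, they were incubated with 200 nmole of a 16-mer random double-stranded DNA library for 30 min at room temperature in Tris/NaCl/DTT/glycerol buffer, washed, crosslinked with 0.1% formaldehyde, ligated by proximity, amplified by PCR and sequenced. Dividing each hexamer's read frequency for a factor by its frequency for the tag-only sample gives the binding signal.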
# ELK1 = molecular target: T2, ELK1 (Homo sapiens, UniProt P19419 1-428); conditions: protein: recombinant; tags: N-terminal GST; dsDNA, one strand shown
# T2 sequence: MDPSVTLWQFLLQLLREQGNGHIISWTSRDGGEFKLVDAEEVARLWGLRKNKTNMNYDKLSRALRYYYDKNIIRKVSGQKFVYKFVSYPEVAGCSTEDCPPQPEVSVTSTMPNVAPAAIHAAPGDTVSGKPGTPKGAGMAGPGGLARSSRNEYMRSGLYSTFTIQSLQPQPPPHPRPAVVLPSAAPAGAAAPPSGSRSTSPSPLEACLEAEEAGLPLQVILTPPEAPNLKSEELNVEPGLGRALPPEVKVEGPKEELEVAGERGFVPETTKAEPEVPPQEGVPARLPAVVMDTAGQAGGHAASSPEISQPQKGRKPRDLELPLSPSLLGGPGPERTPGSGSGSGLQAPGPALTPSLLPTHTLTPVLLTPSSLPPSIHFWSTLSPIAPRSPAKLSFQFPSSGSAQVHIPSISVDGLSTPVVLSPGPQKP
# How it was run: as §1
# GABPA = molecular target: T3, GABPA (Homo sapiens, UniProt Q06546 1-454); conditions: protein: recombinant; tags: N-terminal GST; dsDNA, one strand shown
# T3 sequence: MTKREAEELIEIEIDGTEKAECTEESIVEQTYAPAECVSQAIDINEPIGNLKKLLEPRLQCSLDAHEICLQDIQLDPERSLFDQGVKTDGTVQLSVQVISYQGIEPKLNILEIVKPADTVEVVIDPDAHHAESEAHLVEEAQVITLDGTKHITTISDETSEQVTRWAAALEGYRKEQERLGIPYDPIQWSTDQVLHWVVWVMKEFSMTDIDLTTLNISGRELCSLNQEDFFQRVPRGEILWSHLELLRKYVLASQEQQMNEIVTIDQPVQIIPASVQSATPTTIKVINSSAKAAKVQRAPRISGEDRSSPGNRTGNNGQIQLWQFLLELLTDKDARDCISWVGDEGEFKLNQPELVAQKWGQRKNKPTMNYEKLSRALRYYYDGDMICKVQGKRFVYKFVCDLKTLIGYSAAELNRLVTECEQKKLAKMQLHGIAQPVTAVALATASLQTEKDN
# How it was run: as §1
# ERG = molecular target: T4, ERG (Homo sapiens, UniProt P11308 1-479); conditions: protein: recombinant; tags: N-terminal GST; dsDNA, one strand shown
# T4 sequence: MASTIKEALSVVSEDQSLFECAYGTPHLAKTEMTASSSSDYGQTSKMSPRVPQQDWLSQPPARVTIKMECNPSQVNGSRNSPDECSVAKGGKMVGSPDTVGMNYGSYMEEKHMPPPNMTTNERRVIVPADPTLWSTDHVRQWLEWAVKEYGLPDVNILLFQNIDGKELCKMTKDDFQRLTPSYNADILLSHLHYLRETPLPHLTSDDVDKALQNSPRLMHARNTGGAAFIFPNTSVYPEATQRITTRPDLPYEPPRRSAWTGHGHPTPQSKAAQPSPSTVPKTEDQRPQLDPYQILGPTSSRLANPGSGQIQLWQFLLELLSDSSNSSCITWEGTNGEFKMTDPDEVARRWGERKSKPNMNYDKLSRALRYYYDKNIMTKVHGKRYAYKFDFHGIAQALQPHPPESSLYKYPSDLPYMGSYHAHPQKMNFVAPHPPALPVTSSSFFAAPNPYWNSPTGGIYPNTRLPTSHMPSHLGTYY
# How it was run: as §1
# ELF1 = ELF1 (Homo sapiens, UniProt P32519 1-619); conditions: protein: recombinant; tags: N-terminal GST; dsDNA, one strand shown
# Chain of ELF1 (P32519 whole entry): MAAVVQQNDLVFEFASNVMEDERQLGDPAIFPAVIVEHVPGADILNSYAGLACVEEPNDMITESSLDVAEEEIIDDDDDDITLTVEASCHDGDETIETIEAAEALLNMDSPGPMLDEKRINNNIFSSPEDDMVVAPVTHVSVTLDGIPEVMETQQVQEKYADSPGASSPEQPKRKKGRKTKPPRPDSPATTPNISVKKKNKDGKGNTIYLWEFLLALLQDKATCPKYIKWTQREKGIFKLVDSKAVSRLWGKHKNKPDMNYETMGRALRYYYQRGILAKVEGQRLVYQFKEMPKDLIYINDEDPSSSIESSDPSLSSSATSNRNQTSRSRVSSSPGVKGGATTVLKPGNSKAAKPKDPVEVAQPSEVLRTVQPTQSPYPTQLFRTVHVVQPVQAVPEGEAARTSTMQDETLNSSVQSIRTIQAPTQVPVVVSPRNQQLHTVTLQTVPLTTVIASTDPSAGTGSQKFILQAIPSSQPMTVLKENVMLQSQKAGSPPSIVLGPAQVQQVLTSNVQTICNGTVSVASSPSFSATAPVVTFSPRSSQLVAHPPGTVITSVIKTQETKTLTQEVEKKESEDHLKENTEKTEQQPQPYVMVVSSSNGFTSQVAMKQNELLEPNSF
# How it was run: as §1
# EHF = molecular target: T5, EHF (Homo sapiens, UniProt Q9NZC4 1-300); conditions: protein: recombinant; tags: N-terminal GST; dsDNA, one strand shown
# T5 sequence: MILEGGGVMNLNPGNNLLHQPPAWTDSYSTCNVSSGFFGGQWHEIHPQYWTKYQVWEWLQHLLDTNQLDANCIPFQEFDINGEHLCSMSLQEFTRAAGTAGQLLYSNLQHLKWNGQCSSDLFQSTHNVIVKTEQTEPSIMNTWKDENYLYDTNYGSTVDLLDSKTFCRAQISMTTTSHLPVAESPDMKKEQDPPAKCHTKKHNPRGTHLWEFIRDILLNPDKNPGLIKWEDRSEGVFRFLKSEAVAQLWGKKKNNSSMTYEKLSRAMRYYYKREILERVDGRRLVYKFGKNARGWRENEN
# How it was run: as §1
# SPI1 = SPI1 (Homo sapiens, UniProt P17947 1-270); conditions: protein: recombinant; tags: N-terminal GST; dsDNA, one strand shown
# How it was run: as §1
# SPIB = SPIB (Homo sapiens, UniProt Q01892 1-262); conditions: protein: recombinant; tags: N-terminal GST; dsDNA, one strand shown
# Chain of SPIB (Q01892 whole entry): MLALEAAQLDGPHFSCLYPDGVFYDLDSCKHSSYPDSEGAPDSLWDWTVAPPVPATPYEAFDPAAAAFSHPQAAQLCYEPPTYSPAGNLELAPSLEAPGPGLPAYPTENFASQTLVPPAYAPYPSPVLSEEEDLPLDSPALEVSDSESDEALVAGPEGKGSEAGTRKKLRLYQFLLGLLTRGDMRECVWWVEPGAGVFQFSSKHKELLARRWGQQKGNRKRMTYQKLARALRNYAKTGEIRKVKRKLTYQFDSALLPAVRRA
# How it was run: as §1
# ELK3 = molecular target: T6, ELK3 (Homo sapiens, UniProt P41970 1-407); conditions: protein: recombinant; tags: N-terminal GST; dsDNA, one strand shown
# T6 sequence: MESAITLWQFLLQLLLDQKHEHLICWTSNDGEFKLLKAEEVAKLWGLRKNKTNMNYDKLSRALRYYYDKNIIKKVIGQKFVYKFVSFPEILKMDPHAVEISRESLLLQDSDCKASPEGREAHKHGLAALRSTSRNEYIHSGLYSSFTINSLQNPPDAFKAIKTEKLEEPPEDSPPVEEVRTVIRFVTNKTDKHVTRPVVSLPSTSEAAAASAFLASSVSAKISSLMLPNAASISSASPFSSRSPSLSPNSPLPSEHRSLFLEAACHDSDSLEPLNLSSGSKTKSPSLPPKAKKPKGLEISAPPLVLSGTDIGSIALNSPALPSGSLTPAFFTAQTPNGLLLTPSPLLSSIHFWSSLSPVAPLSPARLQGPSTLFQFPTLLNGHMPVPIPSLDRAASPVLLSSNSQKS
# How it was run: as §1
# FEV = molecular target: T7, FEV (Homo sapiens, UniProt Q99581 1-238); conditions: protein: recombinant; tags: N-terminal GST; dsDNA, one strand shown
# T7 sequence: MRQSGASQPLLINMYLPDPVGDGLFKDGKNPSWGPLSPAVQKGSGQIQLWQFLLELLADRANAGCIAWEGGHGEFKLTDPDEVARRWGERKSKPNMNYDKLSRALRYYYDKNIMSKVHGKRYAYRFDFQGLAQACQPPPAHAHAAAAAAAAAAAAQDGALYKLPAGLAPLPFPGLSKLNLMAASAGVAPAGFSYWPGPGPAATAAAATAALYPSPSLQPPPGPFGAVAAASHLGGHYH
# How it was run: as §1
# ETV5 = ETV5 (Homo sapiens, UniProt P41161 1-510); conditions: protein: recombinant; tags: N-terminal GST; dsDNA, one strand shown
# Chain of ETV5 (P41161 whole entry): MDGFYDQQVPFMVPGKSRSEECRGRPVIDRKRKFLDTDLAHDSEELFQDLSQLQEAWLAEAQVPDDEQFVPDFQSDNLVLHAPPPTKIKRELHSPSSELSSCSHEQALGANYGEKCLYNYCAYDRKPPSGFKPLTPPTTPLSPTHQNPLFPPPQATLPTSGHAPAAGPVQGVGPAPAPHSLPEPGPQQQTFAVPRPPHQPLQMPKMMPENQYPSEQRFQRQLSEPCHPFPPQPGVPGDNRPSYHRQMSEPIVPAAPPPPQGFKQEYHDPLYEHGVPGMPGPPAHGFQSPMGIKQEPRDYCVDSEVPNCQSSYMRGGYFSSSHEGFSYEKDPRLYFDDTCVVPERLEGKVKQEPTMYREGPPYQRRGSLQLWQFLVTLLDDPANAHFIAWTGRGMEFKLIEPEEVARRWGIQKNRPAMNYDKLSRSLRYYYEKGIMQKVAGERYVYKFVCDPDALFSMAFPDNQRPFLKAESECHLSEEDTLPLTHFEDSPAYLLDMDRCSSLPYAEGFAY
# How it was run: as §1
# HSF1 = HSF1 (Homo sapiens, UniProt Q00613 1-529); conditions: protein: recombinant; tags: N-terminal GST; chain copies: 3; dsDNA, one strand shown
# Chain of HSF1 (Q00613 whole entry): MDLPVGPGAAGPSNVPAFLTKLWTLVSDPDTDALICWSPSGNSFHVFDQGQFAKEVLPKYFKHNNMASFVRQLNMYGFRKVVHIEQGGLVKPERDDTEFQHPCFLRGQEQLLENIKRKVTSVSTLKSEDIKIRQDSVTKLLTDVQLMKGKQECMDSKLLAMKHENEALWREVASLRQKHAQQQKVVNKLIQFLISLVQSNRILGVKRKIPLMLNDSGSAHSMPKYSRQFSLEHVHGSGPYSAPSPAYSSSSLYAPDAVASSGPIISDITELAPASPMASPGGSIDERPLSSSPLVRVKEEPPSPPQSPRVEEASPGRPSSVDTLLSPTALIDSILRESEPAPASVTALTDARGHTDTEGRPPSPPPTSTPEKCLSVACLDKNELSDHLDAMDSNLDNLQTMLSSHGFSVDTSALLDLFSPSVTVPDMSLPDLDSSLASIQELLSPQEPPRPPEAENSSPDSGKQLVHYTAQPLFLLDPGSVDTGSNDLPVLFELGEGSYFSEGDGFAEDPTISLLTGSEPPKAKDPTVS
# How it was run: as §1
# SPIC = molecular target: T8, SPIC (Homo sapiens, UniProt Q8N5J4 1-248); conditions: protein: recombinant; tags: N-terminal GST; dsDNA, one strand shown
# T8 sequence: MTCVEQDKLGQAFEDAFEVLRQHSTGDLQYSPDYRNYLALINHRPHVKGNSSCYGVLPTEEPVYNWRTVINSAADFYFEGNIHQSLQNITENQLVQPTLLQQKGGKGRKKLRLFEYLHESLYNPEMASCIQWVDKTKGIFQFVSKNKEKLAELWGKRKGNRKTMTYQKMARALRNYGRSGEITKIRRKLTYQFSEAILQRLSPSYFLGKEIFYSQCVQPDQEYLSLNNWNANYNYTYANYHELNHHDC
# How it was run: as §1
# ELF4 = ELF4 (Homo sapiens, UniProt Q99607 1-663); conditions: protein: recombinant; tags: N-terminal GST; dsDNA, one strand shown
# Chain of ELF4 (Q99607 whole entry): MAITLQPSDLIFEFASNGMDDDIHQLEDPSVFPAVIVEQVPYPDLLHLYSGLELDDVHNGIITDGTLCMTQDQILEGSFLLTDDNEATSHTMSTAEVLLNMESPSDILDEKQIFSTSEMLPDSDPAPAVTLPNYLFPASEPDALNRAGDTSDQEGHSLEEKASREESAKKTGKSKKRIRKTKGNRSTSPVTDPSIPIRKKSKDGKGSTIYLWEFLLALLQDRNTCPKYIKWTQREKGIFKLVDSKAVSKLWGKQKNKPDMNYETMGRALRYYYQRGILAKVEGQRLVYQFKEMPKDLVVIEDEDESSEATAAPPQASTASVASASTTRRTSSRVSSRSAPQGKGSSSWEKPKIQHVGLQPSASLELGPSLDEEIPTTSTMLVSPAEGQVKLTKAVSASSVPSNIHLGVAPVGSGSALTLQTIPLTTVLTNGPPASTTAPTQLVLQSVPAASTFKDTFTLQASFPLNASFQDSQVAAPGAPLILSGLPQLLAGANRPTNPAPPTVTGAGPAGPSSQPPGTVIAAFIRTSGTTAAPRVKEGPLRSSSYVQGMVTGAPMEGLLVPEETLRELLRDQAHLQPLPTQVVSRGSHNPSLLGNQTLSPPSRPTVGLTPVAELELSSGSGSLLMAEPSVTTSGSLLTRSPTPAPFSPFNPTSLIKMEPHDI
# How it was run: as §1
# ELK4 = molecular target: T9, ELK4 (Homo sapiens, UniProt P28324-2 1-405); conditions: protein: recombinant; tags: N-terminal GST; dsDNA, one strand shown
# T9 sequence: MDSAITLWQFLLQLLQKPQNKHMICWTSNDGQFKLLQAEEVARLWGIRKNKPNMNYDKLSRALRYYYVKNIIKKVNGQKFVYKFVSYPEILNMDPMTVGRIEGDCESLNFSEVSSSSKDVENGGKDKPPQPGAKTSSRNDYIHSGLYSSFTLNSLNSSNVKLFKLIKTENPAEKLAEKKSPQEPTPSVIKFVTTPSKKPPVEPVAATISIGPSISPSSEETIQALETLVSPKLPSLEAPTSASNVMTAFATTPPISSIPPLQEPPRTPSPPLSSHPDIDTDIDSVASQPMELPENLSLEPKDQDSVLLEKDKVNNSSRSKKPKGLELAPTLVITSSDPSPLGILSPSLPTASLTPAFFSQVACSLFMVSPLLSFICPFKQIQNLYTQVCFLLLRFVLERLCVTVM
# How it was run: as §1
# ETV2 = molecular target: T10, ETV2 (Homo sapiens, UniProt O00321 1-342); conditions: protein: recombinant; tags: N-terminal GST; dsDNA, one strand shown
# T10 sequence: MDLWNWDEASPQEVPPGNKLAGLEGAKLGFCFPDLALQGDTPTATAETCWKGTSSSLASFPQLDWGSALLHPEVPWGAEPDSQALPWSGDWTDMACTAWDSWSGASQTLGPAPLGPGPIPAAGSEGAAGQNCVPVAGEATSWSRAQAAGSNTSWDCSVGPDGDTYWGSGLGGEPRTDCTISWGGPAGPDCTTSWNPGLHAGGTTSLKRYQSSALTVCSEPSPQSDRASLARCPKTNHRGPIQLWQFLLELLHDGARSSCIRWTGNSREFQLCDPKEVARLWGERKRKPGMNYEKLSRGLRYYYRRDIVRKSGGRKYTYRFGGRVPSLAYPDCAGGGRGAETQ
# How it was run: as §1
# ELF3 = molecular target: T11, ELF3 (Homo sapiens, UniProt P78545 1-371); conditions: protein: recombinant; tags: N-terminal GST; dsDNA, one strand shown
# T11 sequence: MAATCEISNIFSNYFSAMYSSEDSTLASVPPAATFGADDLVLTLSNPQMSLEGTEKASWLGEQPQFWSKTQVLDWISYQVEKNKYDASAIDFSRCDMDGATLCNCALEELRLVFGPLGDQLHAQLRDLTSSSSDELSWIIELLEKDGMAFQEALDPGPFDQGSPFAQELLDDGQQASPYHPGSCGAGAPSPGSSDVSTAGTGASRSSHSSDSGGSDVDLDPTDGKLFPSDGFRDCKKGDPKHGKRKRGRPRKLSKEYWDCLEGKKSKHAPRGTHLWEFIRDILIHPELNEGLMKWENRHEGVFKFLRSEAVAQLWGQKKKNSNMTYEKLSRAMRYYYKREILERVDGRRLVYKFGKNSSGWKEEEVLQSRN
# How it was run: as §1
# CRX = CRX (Homo sapiens, UniProt O43186 1-299); conditions: protein: recombinant; tags: N-terminal GST; dsDNA, one strand shown
# Chain of CRX (O43186 whole entry): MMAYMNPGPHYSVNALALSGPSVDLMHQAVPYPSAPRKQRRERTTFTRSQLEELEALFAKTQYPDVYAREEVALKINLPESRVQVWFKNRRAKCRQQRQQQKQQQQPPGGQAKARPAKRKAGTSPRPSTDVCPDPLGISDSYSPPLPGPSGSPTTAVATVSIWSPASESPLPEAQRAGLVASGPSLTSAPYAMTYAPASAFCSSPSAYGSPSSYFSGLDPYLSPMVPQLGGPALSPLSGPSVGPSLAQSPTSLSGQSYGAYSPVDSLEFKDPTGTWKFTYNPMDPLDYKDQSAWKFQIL
# How it was run: as §1
# ETV1 = ETV1 (Homo sapiens, UniProt P50549 1-477); conditions: protein: recombinant; tags: N-terminal GST; dsDNA, one strand shown
# Chain of ETV1 (P50549 whole entry): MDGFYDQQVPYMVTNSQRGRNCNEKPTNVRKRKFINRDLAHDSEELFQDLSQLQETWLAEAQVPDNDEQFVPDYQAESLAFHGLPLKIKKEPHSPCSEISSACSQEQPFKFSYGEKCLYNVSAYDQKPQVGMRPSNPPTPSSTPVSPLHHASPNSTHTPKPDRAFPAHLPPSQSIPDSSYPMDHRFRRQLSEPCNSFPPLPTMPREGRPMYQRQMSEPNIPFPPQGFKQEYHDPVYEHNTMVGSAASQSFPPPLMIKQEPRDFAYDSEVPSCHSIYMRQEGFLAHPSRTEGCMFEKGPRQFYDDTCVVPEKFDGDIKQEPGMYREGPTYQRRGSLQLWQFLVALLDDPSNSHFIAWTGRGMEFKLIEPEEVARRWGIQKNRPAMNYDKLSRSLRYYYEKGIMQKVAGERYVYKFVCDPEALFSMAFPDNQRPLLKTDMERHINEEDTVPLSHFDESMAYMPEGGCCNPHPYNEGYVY
# How it was run: as §1
sequence,measurement,setting,value
AAGCAT,binding signal,FLI1,"1.09 fold enrichment (6-mer frequency, TF over GST control)"
same,binding signal,ELK1,"1.09 fold enrichment (6-mer frequency, TF over GST control)"
same,binding signal,GABPA,"1.14 fold enrichment (6-mer frequency, TF over GST control)"
same,binding signal,ERG,"1.13 fold enrichment (6-mer frequency, TF over GST control)"
same,binding signal,ELF1,"1.09 fold enrichment (6-mer frequency, TF over GST control)"
same,binding signal,EHF,"1.06 fold enrichment (6-mer frequency, TF over GST control)"
same,binding signal,SPI1,"1.06 fold enrichment (6-mer frequency, TF over GST control)"
same,binding signal,SPIB,"1.14 fold enrichment (6-mer frequency, TF over GST control)"
same,binding signal,ELK3,"1.04 fold enrichment (6-mer frequency, TF over GST control)"
same,binding signal,FEV,"1.07 fold enrichment (6-mer frequency, TF over GST control)"
same,binding signal,ETV5,"1.06 fold enrichment (6-mer frequency, TF over GST control)"
same,binding signal,HSF1,"1.15 fold enrichment (6-mer frequency, TF over GST control)"
same,binding signal,SPIC,"1.06 fold enrichment (6-mer frequency, TF over GST control)"
same,binding signal,ELF4,"1.13 fold enrichment (6-mer frequency, TF over GST control)"
same,binding signal,ELK4,"1.19 fold enrichment (6-mer frequency, TF over GST control)"
same,binding signal,ETV2,"1.06 fold enrichment (6-mer frequency, TF over GST control)"
same,binding signal,ELF3,"1.17 fold enrichment (6-mer frequency, TF over GST control)"
same,binding signal,CRX,"1.14 fold enrichment (6-mer frequency, TF over GST control)"
same,binding signal,ETV1,"1.04 fold enrichment (6-mer frequency, TF over GST control)"
